From the supplement of paper PMC11172423
A number with no mark means an inactive call.

Legend:
[1] = system: Falciformispora senegalensis CBS197.79; assay: growth relative to untreated control; higher = less inhibition, active = 20 or less
Procedure, shortened: (§1)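 Viability readout used either MTS (2 h, 490 nm) or resazurin (600 nm). Before this, hyphal fragments of M. mycetomatis MM55 or F. senegalensis CBS197.79 in colourless RPMI 1640 with L-glutamine and MOPS (68–72% transmission at 660 nm) had been exposed in 96-well plates to compound at 100 or 25 µM for 7 days at 37 °C. Growth denotes metabolic activity relative to the untreated growth control, with a medium-plus-dye blank subtracted from both.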

[2] = system: Madurella mycetomatis MM55; assay: as above
Procedure, shortened: as §1

Compound Clc1ccc(Nc2nc3cnc(NC4CC4)nc3n2C2CCNCC2)cc1Cl has a growth ([1]; 25 µM) of 76.9%, a growth ([1]; 100 µM) of 91.4% and a growth ([2]; 25 µM) of 73.7%. For the same compound, the growth ([2]; 100 µM) was 73%.
For COc1ccc(CCN(Cc2cccs2)C(=O)c2cc3sccc3n2C)cc1OC, the growth ([1]; 25 µM) was 97.9%, the growth ([1]; 100 µM) was 113% and the growth ([2]; 25 µM) was 5.66% (active). The growth ([2]; 100 µM) was 31.3%.
For O[C@@H](c1cc(C(F)(F)F)nc2c(C(F)(F)F)cccc12)[C@H]1CCCCN1, the growth ([1]; 25 µM) was 8.55% (active), the growth ([1]; 100 µM) was 14.8% (active) and the growth ([2]; 25 µM) was 5.4% (active). For the same compound, the growth ([2]; 100 µM) was 4.2% (active).
CCCOc1ccc(C(F)(F)F)cc1NC(=O)c1nc2nccc(C)n2n1 was tested, and the growth ([1]; 25 µM) was 91.7%, the growth ([1]; 100 µM) was 90% and the growth ([2]; 25 µM) was 62%. For the same compound, the growth ([2]; 100 µM) was 84.4%.
For Nc1nonc1-c1nc2c(-c3cccc(Cl)c3)nccc2n1CCCNC(=O)Cc1ccc(Cl)cc1, the growth ([1]; 25 µM) was 90%, the growth ([1]; 100 µM) was 110% and the growth ([2]; 25 µM) was 80.5%. The growth ([2]; 100 µM) was 121%.
OC(Cn1cncn1)(Cn1cncn1)c1ccc(F)cc1F gave a growth ([1]; 25 µM) of 106%, a growth ([1]; 100 µM) of 105% and a growth ([2]; 25 µM) of 76%. The growth ([2]; 100 µM) was 4.95% (active).
With CC[C@H](C)[C@@H]1NC(=O)c2csc(n2)[C@H]([C@@H](C)CC)NC(=O)c2csc(n2)CNC(=O)c2nc1oc2C the growth ([1]; 25 µM) was 83.8%, the growth ([1]; 100 µM) was 100% and the growth ([2]; 25 µM) was 64.4%. It also gave a growth ([2]; 100 µM) of 44.8%.
In the case of Cc1ccc(-c2cc(C(F)(F)F)nn2-c2ccc(S(N)(=O)=O)cc2)cc1, the growth ([1]; 25 µM) is reported as 102%, the growth ([1]; 100 µM) is reported as 9.81% (active) and the growth ([2]; 25 µM) is reported as 98%. The growth ([2]; 100 µM) was 6.13% (active).
For O=C(NCc1ccco1)c1ccc2[nH]c(COc3ccc(C45CC6CC(CC(C6)C4)C5)cc3)nc2c1, the growth ([1]; 25 µM) was 97.5%, the growth ([1]; 100 µM) was 84.5% and the growth ([2]; 25 µM) was 87.5%. It also gave a growth ([2]; 100 µM) of 168%.
CN(C)c1ncc2nc(Nc3cc(Cl)cc(C(F)(F)F)c3)n(C3CCNCC3)c2n1 showed a growth ([1]; 25 µM) of 102%, a growth ([1]; 100 µM) of 99.5% and a growth ([2]; 25 µM) of 86.2%. For the same compound, the growth ([2]; 100 µM) was 5.43% (active).
Compound C[C@@H]1CS/C(=N\NC(=O)C(=O)[C@@H](NC(=O)C2CCCCCC2)C2CCOCC2)N1C has a growth ([1]; 25 µM) of 95.5%, a growth ([1]; 100 µM) of 98.8% and a growth ([2]; 25 µM) of 88.8%. It also gave a growth ([2]; 100 µM) of 93.2%.
Cc1cnc2nc(NC3COc4ccc(F)cc43)nc(NC3CCC4(CCCC4)CC3)c2c1 (stereo unspecified) showed a growth ([1]; 25 µM) of 85.8%, a growth ([1]; 100 µM) of 95% and a growth ([2]; 25 µM) of 73.6%. For the same compound, the growth ([2]; 100 µM) was 38.8%.
With CO[C@H]1C[C@H](O[C@H]2[C@H](C)O[C@@H](O[C@@H]3/C(C)=C/C[C@@H]4C[C@@H](C[C@]5(C=C[C@H](C)[C@@H](C6CCCCC6)O5)O4)OC(=O)[C@@H]4C=C(C)[C@@H](O)[C@H]5OC/C(=C\C=C\[C@@H]3C)[C@]54O)C[C@@H]2OC)O[C@@H](C)[C@@H]1O the growth ([1]; 25 µM) was 93.1%, the growth ([1]; 100 µM) was 88.5% and the growth ([2]; 25 µM) was 101%. The growth ([2]; 100 µM) was 125%.
In the case of CC(C)CN(C[C@@H](O)[C@H](Cc1ccccc1)NC(=O)O[C@H]1CO[C@H]2OCC[C@H]21)S(=O)(=O)c1ccc(N)cc1, the growth ([1]; 25 µM) is reported as 97.7%, the growth ([1]; 100 µM) is reported as 101% and the growth ([2]; 25 µM) is reported as 130%. For the same compound, the growth ([2]; 100 µM) was 90.5%.
